This is part of a sample that, as a whole, favours compounds with a hit. Of some 83,000 tested, about 20% had one in any assay.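 Cells were grown in 96-well plates and exposed to the test compound at a single concentration for 48 hours; results are reported as percent growth, with values below 10 considered active.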 Values without a mark were called inactive. Active and inactive are the calls of the source.

Common to all, as to assay: NCI-60 one-dose screen, 48 h (100 = growth as untreated, 0 = no growth, -100 = all killed)
Conditions in all cases: 10 µM unless noted

Assay [1] has as its system SR leukemia.
The test system of assay [2] is RPMI-8226 leukemia.
Assay [3] has as its system OVCAR-8 ovarian.
The test system of assay [4] is OVCAR-5 ovarian.
For assay [5], the system named is OVCAR-4 ovarian.
The test system of assay [6] is SK-OV-3 ovarian.
In assay [7] the test system is IGROV1 ovarian.
Assay [8] concerns OVCAR-3 ovarian.
In assay [9] the test system is HS 578T breast.
Assay [10] has as its system NCI/ADR-RES ovarian.
For assay [11], the system named is T-47D breast.
In assay [12] the test system is BT-549 breast.
Assay [13] relates to SW-620 colon.
The subject of assay [14] is MCF7 breast.
Assay [15] has as its system HCT-116 colon.
Assay [16] concerns HCC-2998 colon.
Assay [17] deals with KM12 colon.
The subject of assay [18] is MDA-MB-435 melanoma.

As for `C=C(C)C(=O)O[C@H]1C[C@@]2(C)OC(=CC2=O)[C@H](C)[C@H](O)[C@H]2OC(=O)C(=C)[C@@H]21`, the growth was 38.1% in assay [1]; 27.1% in [2]; 71.9% in [3]; 98.6% in assay [4]; 82.3% in [5]; 89.7% in assay [6]. For the same compound, the growth in [7] was 69.7%; in [8], 20.1%; in assay [9] it was 95.4%; in [10] it was 84.1%; in assay [11] it was 22.2%; in [12] it was 68.9%. Besides, the growth is 17.3% in assay [13]; 22.1% in assay [14]; 33.4% in assay [15]; 114% in assay [16]; 84.1% in assay [17].
Take `CC1(C)CC[C@]2(C(=O)O)CC[C@]3(C)C(=CCC4[C@@]5(C)C[C@@H](O)[C@@H]6OC(c7cccc([N+](=O)[O-])c7)OC[C@@]6(C)C5CC[C@]43C)C2C1` (some centres not stated): the growth in assay [1] is 72.7%; in assay [2], 56%; in assay [3], 58.7%; in assay [4], 97.2%; in assay [5], 83.2%; in assay [6], 105%. For the same compound, the growth in [7] was 74.4%; in assay [8], 81.9%; in assay [9] it was 94.1%; in assay [10] it was 39.7%; in [11] it was 93.1%; in assay [12], 77.3%. The growth was 73.7% in assay [13]; 74.4% in [14]; 49.5% in assay [15]; 42% in assay [16]; 46.1% in [17].
As for `CC(C)=CCc1c2c(c(O)c3c1O[C@]14C(=C[C@@H]5C[C@H]1C(C)(C)O[C@@]4(C/C=C(/C)C(=O)O)C5=O)C3=O)CC(O)C(C)(C)O2` (some centres not stated), the growth in assay [1] is -5.31% (active); in assay [2], -18.5% (active); in assay [3], -25.1% (active); in assay [4], -10.7% (active); in [5], 18.7%; in assay [6], 30.4%. Besides, the growth in assay [7] is 5.2% (active); in [8], -96.4% (active); in [9], 15.7%; in assay [10], 18%; in assay [11], -10.2% (active); in assay [12], -14.3% (active). Also, the growth in [13] was -44.8% (active); in assay [14], -41.4% (active); in assay [15], -69.8% (active); in [16], -84.7% (active); in [17] it was -68.9% (active).
Take `Cc1cc(=O)n2nc(-c3cn(C)c4ccc(Cl)cc34)sc2n1`: the growth in assay [1] is 93%; in [2], 94.5%; in [3], 96.8%; in [4] it was 93.8%; in [5], 93.7%; in assay [6], 84.3%. Moreover, the growth in assay [7] was 83.7%; in assay [9], 83.9%; in assay [10], 93.2%; in assay [11] it was 50.8%; in assay [12], 108%; in [18], 99%. Besides, the growth is 97.6% in assay [13]; 14.5% in [14]; 86.3% in assay [15]; 102% in assay [16]; 94.1% in [17].
Take `O=C1Nc2ccc(Cl)cc2/C1=C/c1ccc(OCc2ccc(Br)cc2F)cc1`: the growth in assay [1] was 97.2%; in assay [2] it was 95.8%; in assay [3] it was 99.8%; in [4], 101%; in assay [5], 100%; in [6] it was 98%. Further, the growth in assay [7] was 104%; in assay [9], 102%; in assay [10], 98.2%; in assay [11], 106%; in assay [12], 129%; in assay [18] it was 104%. Also, the growth is 97.8% in assay [13]; 87.5% in assay [14]; 96.7% in assay [15]; 112% in [16]; 101% in [17].
As to `COc1ccc(-c2nc3cc(Cl)c(Cl)cc3n2CC(=O)N=Nc2c(O)[nH]c3ccc(Cl)cc23)cc1`, the growth in assay [1] is 51.6%; in assay [2] it was 40.2%; in assay [3], 45.3%; in [4], 35.4%; in [5], 5.4% (active); in [6], 52.5%. For the same compound, the growth in [7] is 5.72% (active); in [9], 2.89% (active); in [10], 17.8%; in assay [11], -14.4% (active); in [12], 25.8%; in assay [18], 16.9%. For the same compound, the growth is 32.1% in assay [13]; 40% in [14]; 7.71% (active) in [15]; 29.8% in assay [16]; 59% in assay [17].
`CC(C)(C)CC(C)(C)n1nnnc1C(Nc1ccccc1)c1cc2cccc3ccc4cccc1c4c32` (configuration not stated): the growth in assay [1] was 82.3%; in [2], 82.2%; in [3], 86.4%; in assay [4] it was 85.3%; in assay [5] it was 82.7%; in assay [6] it was 87.1%. In addition, the growth in [7] was 92.6%; in assay [9], 90.3%; in assay [10] it was 81.7%; in assay [11] it was 55.7%; in assay [12] it was 130%; in assay [18], 83.6%. Besides, the growth in assay [13] is 82.3%; in assay [14], 61.6%; in [15] it was 45.1%; in [16] it was 90.8%; in [17], 86.7%.
In the case of `CN1CCN(c2ccc(C(=O)Nc3cccc(-c4cn(-c5ccc(S(N)(=O)=O)cc5)nn4)c3)cc2C(F)(F)F)CC1`, the growth in assay [1] is -1.19% (active); in [2], 10.7%; in assay [3], 86.7%; in assay [4] it was 84.3%; in [5], 84.8%; in [6], 102%. The growth is 86.9% in assay [7]; 71% in [9]; 101% in [10]; 74.8% in assay [11]; 73.5% in assay [12]; 77.7% in assay [18]. The growth in assay [13] was 50.4%; in [14], 70.8%; in assay [15] it was 71.4%; in assay [16], 88.3%; in [17], 59.1%.
Take `CN1CCN(c2nc(-c3csc(-c4ccncc4)n3)cc3ccccc23)CC1`: the growth in [1] is -18.2% (active); in assay [2] it was 47.1%; in assay [3], 84%; in assay [4], 76.1%; in assay [5], 84.9%; in [6], 86.4%. In addition, the growth in [7] was 56.8%; in [9] it was 66.1%; in assay [10], 68%; in assay [11] it was 55.9%; in assay [12] it was 83.5%; in assay [18], 56.2%. Also, the growth in [13] was 74.2%; in assay [14] it was 67.8%; in [15], 25.4%; in [16], 48.8%; in assay [17] it was 62.6%.
In the case of `Cc1ccccc1NC1CC(=O)N(c2ccc(Cl)cc2Cl)C1=O` (configuration not stated), the growth in assay [1] was 102%; in [2] it was 102%; in assay [3] it was 103%; in [4], 107%; in assay [5], 97.5%; in assay [6], 108%. Further, the growth in assay [7] is 101%; in [9] it was 99.6%; in [10] it was 99.9%; in assay [11] it was 105%; in assay [12], 123%; in assay [18], 101%. The growth in [13] is 96.2%; in assay [14] it was 94%; in assay [15], 108%; in assay [16], 109%; in assay [17] it was 105%.
In the case of `COc1cc(O)c2c(c1)/C=C/C[C@H](O)[C@H](O)C(=O)/C=C\C[C@H](C)OC2=O`, the growth in assay [1] was -6.77% (active); in assay [2], -4.42% (active); in assay [3], 19.9%; in assay [4] it was 8.3% (active); in assay [5], 18.9%; in assay [6] it was 75.4%. Further, the growth in assay [7] is 9.18% (active); in assay [9], -26.4% (active); in [10] it was 8.99% (active); in assay [11], -1.9% (active); in assay [12], -29.2% (active); in assay [18], -15.4% (active). Besides, the growth in assay [13] is -9.76% (active); in assay [14], 0.782% (active); in assay [15] it was -16.3% (active); in assay [16] it was -41.9% (active); in assay [17] it was 19.1%.
For the compound `O=C(N/N=C\c1ccc(Cl)cc1)c1ccc2nc(-c3ccc(Br)cc3)[nH]c2c1`, the growth in assay [1] was -8.2% (active); in assay [2], -8.35% (active); in assay [3], -14.4% (active); in assay [4], 36.8%; in [5], -44.1% (active); in assay [6], 79.1%. The growth in assay [7] is -43.6% (active); in [9], 15.6%; in [10], 35.7%; in assay [11] it was 0.0838% (active); in assay [12], 97.7%; in assay [18], 3.54% (active). For the same compound, the growth was -49.3% (active) in assay [13]; -33.2% (active) in assay [14]; -86.8% (active) in assay [15]; -42.5% (active) in assay [16]; -23.2% (active) in assay [17].
For `CCN1C(=O)N(CC)C2SC(N/N=C/c3ccccc3)=NC21` (configuration not stated), the growth in assay [1] was 18.6%; in assay [2] it was 21.2%; in assay [3] it was 8.59% (active); in assay [4], 51.6%; in [5], 71.6%; in [6], 38.3%. The growth in [7] was 28%; in [9] it was 15.8%; in assay [10], 3.93% (active); in assay [11] it was 64.8%; in assay [12], -19.9% (active); in assay [18] it was -10.2% (active). Also, the growth is 22.5% in assay [13]; 18.6% in assay [14]; 14.2% in assay [15]; 12.7% in [16]; 13.3% in assay [17].
As for `Cc1cn(-c2cc(NC(=O)c3cncc(C#Cc4cnc5ccc(OCCCS(C)(=O)=O)nn45)c3)cc(C(F)(F)F)c2)cn1`, the growth in assay [1] was 2.78% (active); in assay [2], 39.5%; in assay [3], 15.4%; in assay [4], 22.6%; in [5], 58.4%; in [6] it was 104%. For the same compound, the growth is 14.4% in assay [7]; -3.18% (active) in assay [9]; 89.6% in assay [10]; 30.5% in [11]; -1.88% (active) in assay [12]; 34.7% in assay [18]. The growth in [13] was 8.59% (active); in [14] it was 0.458% (active); in assay [15], 3.57% (active); in assay [16] it was 17.4%; in assay [17] it was -17.8% (active).
For the compound `Nc1nc(-c2cccc([N+](=O)[O-])c2)c(N=Nc2cccc(Cl)c2)s1`, the growth in assay [1] is 31.4%; in assay [2], 46.6%; in assay [3], 41.4%; in [4], 64.3%; in assay [5], 49.2%; in [6], 42.7%. Further, the growth was 33.8% in [7]; 55% in [9]; 38.9% in assay [10]; 13.6% in assay [11]; 48.7% in assay [12]; 53.3% in assay [18]. Besides, the growth in assay [13] is 52.4%; in [14], 19.1%; in assay [15], 33.2%; in [16], 27.2%; in assay [17] it was 25.7%.
With `CCN1C(=O)N(CC)C2SC(N/N=C/c3ccc(F)cc3)=NC21` (configuration not stated), the growth in assay [1] was 19.4%; in assay [2] it was 19.6%; in assay [3], 2.03% (active); in assay [4] it was 48.4%; in assay [5], 67.2%; in [6], 36.6%. The growth in [7] was 25.1%; in assay [9], 11.9%; in [10], 0.946% (active); in [11], 64.8%; in assay [12], -28.4% (active); in assay [18] it was -35.8% (active). For the same compound, the growth in [13] was 20.8%; in assay [14], 17.5%; in [15], 13.7%; in assay [16] it was 14.1%; in assay [17] it was 11.1%.
